# Measured values reported in PubChem BioAssay AID1159580 (chemical genetic matrix, 2015).
# Among all 5,500 compounds or so, about 2,000 (36%) were called active. Not shown: some 18% with an inconclusive outcome. The list shows a part of the results. A number with no mark means an inactive call. Rule as the data show it: active = normalized growth mostly below about 0.91 (no sharp cut-off); inconclusive = no clear call, values can overlap the other calls; inactive = mostly above about 0.92.
# Assay: chemical genetic growth profiling, strain panel (AID 1159580);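 also: tested at 20 µM; growth read once vehicle control cultures reached saturation at 30 °C; 1 = growth at the plate median or of vehicle wells; lower values mean less growth of the strain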
# Conditions: S. cerevisiae deletion strains, growth OD
# [1] = locus YJR075W, strain HOC1, active compounds read low
# [2] = locus YMR263W, strain SAP30, active compounds read low
# [3] = locus YNL153C, strain GIM3, active compounds read low
# [4] = locus YNL322C, strain KRE1, active compounds read low
# [5] = locus YPL241C, strain CIN2, active compounds read low
# [6] = locus YHR030C, strain SLT2, active compounds read low
# [7] = locus YBR229C, strain ROT2, active compounds read low
# [8] = locus YDL101C, strain DUN1, active compounds read low
# [9] = locus YDL134C, strain PPH21, active compounds read low
# [10] = locus YDR150W, strain NUM1, active compounds read low
# [11] = locus YEL061C, strain CIN8, active compounds read low
# [12] = locus YGR078C, strain PAC10, active compounds read low
# [13] = locus YHR087W, strain rtc3, active compounds read low
# [14] = locus YJR043C, strain POL32, active compounds read low
# [15] = locus YLR039C, strain RIC1, active compounds read low
# [16] = locus YLR058C, strain SHM2 (second series), active compounds read low
# [17] = locus YLR085C, strain ARP6, active compounds read low
# [18] = locus YLR262C, strain YPT6, active compounds read low
# [19] = locus YML094W, strain GIM5, active compounds read low
# [20] = locus YMR219W, strain ESC1, active compounds read low
# [21] = locus YNL298W, strain CLA4 (second series), active compounds read low
# [22] = locus YNR030W, strain Alg12, active compounds read low
# [23] = locus YPL055C, strain LGE1, active compounds read low
# [24] = locus YPR135W, strain CTF4, active compounds read low
compound,measurement,setting,value
C[C@@H]1O[C@H](C[N+](C)(C)C)CS1,normalized growth,"locus YAL040C, strain CLN3, active compounds read low",1.02
same,normalized growth,"locus YCL061C, strain MRC1 (second series), active compounds read low",1.01
same,normalized growth,"locus YDR363W, strain ESC2, active compounds read low",1.03
same,normalized growth,"locus YER002W, strain NOP16, active compounds read low",0.997
same,normalized growth,[1],1.02
same,normalized growth,[2],1.01
same,normalized growth,[3],1.01
same,normalized growth,"locus YNL175C, strain NOP13, active compounds read low",1.01
same,normalized growth,"locus YNL197C, strain WHI3, active compounds read low",1.01
same,normalized growth,"locus YNL224C, strain SQS1, active compounds read low",0.993
same,normalized growth,[4],1.02
same,normalized growth,"locus YOR083W, strain WHI5 (second series), active compounds read low",1.05
same,normalized growth,[5],1.01
CC(C)(CO)[C@@H](O)C(=O)NCCCO,normalized growth,[6],1.09
same,normalized growth,"locus YHR079C, strain IRE1, active compounds read low",0.97
same,normalized growth,"locus YJL095W, strain BCK1, active compounds read low",1.01
same,normalized growth,"locus YJR066W, strain TOR1, active compounds read low",0.936
same,normalized growth,"locus YLR113W, strain HOG1, active compounds read low",0.968
same,normalized growth,"locus YNL183C, strain NPR1, active compounds read low",0.932
same,normalized growth,"locus YOR231W, strain MKK1, active compounds read low",0.998
same,normalized growth,"locus YPL256C, strain CLN2, active compounds read low",0.988
c1ccc(-c2cc3c(ccc4nonc43)nn2)cc1,normalized growth,[7],0.957
same,normalized growth,[8],0.933
same,normalized growth,[9],0.991
same,normalized growth,[10],0.922
same,normalized growth,[11],0.947
same,normalized growth,[12],0.973
same,normalized growth,[6],0.604 (active)
same,normalized growth,[13],0.971
same,normalized growth,[14],0.76 (active)
same,normalized growth,[1],0.97
same,normalized growth,[15],0.96
same,normalized growth,[16],0.977
same,normalized growth,[17],0.878
same,normalized growth,[18],0.988
same,normalized growth,[19],0.935
same,normalized growth,[20],0.981
same,normalized growth,[2],0.923
same,normalized growth,[3],0.955
same,normalized growth,[21],0.945
same,normalized growth,[4],0.988
same,normalized growth,[22],0.905
same,normalized growth,"locus YOL006C, strain TOP1, active compounds read low",0.734
same,normalized growth,[23],0.82 (active)
same,normalized growth,[5],0.89
same,normalized growth,[24],0.764
c1ccc(-c2cc3c(nn2)CCc2nonc2-3)cc1,normalized growth,"locus YAL013W, strain DEP1, active compounds read low",0.979
same,normalized growth,[7],0.984
same,normalized growth,[8],0.992
same,normalized growth,[9],0.985
same,normalized growth,[10],1.01
same,normalized growth,[11],0.985
same,normalized growth,[12],0.992
same,normalized growth,[6],0.784
same,normalized growth,[13],1.01
same,normalized growth,"locus YJL187C, strain SWE1, active compounds read low",0.975
same,normalized growth,[14],0.984
same,normalized growth,[1],0.966
same,normalized growth,[15],1.04
same,normalized growth,[16],0.978
same,normalized growth,[17],0.886
same,normalized growth,[18],1.02
same,normalized growth,[19],1.04
same,normalized growth,[20],0.985
same,normalized growth,[2],0.958
same,normalized growth,[3],0.99
same,normalized growth,[21],0.965
same,normalized growth,[4],0.987
same,normalized growth,[22],0.986
same,normalized growth,[23],1.09
same,normalized growth,[5],0.988
same,normalized growth,[24],0.988
